This excerpt belongs to a sample that is enriched for hits.
GIRK2 act – activators of NPY4-receptor-primed GIRK2 channels, summary, cell-based, HEK293, thallium flux. G protein-activated inward rectifier potassium channel 2 (Homo sapiens), P48051. HEK293 GIRK2/NPY4 cells, thallium flux fluorescence. activation (% efficacy), % for hits at 37.5 µM. 34,000 tested, under 10 active;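 active = primary screen hit, no activity in plain HEK293 cells, and in GIRK2-only cells above 5% efficacy rising with concentration; inactive = the rest, including fluorescent compounds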;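 also: efficacy is normalized control-subtracted fluorescence 15 s after thallium addition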
AMPAR-TARP mod – modulators of GluA2-stargazin AMPA receptor complexes, primary screen, cell-based, membrane potential dye | calls only at 30 µM | HEK293 GluA2+stargazin, membrane potential dye (FDSS), glutamate EC50; hits were called plate by plate, in both directions | AID 1259245, 2017 | hit rate 3.5% among 40,000;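 active = any of four per-well response measures lying three or more SD from its plate-wide compound average, in either direction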
An asterisk follows results filed as active.

Cc1ccc2c(CC(=O)NCc3cccs3)cc(=O)oc2c1 was read as GIRK2 act inactive and AMPAR-TARP mod inactive.
Cc1cc(NC(=O)c2ccc(N3CCCCC3)nn2)on1 was read as GIRK2 act inactive and AMPAR-TARP mod active.
Screening CN(C)S(=O)(=O)c1ccc(C(=O)NCC2CCN(C(=O)c3cccn(C)c3=O)CC2)cc1 returned GIRK2 act inactive and AMPAR-TARP mod inactive.
Screening COC(=O)c1c(-n2c(C)ccc2C)sc2c1CCC(C)C2 (stereo not drawn) returned AMPAR-TARP mod inactive.
For COCCn1c(-c2ccc(F)cc2)nc2c(c(=O)c3ccccc3n2C)c1=O the results were AMPAR-TARP mod inactive.
Cc1ccsc1C(O)CNC(=O)C1c2ccccc2Oc2ccccc21 (stereo not drawn) was read as GIRK2 act inactive and AMPAR-TARP mod active.
O=C(c1ccco1)N(CCN1CCOCC1)c1nc2ccc(Cl)cc2s1 was read as AMPAR-TARP mod active.
CCCCNC(=O)C(=O)NCCC1=CCCCC1 was read as GIRK2 act inactive and AMPAR-TARP mod inactive.
Cc1cc(C)c(C(=O)NCC2CCN(Cc3cccs3)CC2)c(C)c1 was read as GIRK2 act inactive.
`CC(C(=O)Nc1cccc(Br)c1)N1C(=O)c2ccccc2S1(=O)=O` (stereo not drawn) gave GIRK2 act inactive and AMPAR-TARP mod active.
For O=C(Nc1c2c(nn1-c1cccc(Cl)c1)CSC2)C(=O)NC1CCCC1 the results were GIRK2 act inactive and AMPAR-TARP mod inactive.
`CCOC(=O)C1CCN(C(=S)Nc2ccccc2OC)CC1` gave AMPAR-TARP mod active.
CC(=O)c1sc(NC(=O)c2ccc(S(=O)(=O)C(C)C)cc2)nc1C was read as AMPAR-TARP mod active.
CCN(CC)C(=O)CCCCCn1c(=S)[nH]c2ccccc2c1=O was read as AMPAR-TARP mod active.
Screening CS(=O)(=O)Nc1cccc(NC(=O)COc2ccc3c(c2)C(=O)CC3)c1 returned GIRK2 act inactive and AMPAR-TARP mod inactive.
For CCOC(=O)C1C(=O)CC(C)(O)C(C(=O)OCC)C1c1ccc(C)cc1 (stereo not drawn) the results were GIRK2 act inactive and AMPAR-TARP mod active.
Screening O=C(CCC1CCCCC1)N1CCC2(CC1)NC(=O)N(CCc1ccccc1)C2=O returned GIRK2 act inactive and AMPAR-TARP mod inactive.
For CC(C)S(=O)(=O)c1cccc(C(=O)Nc2sc3c(c2C(N)=O)CCCC3)c1 the results were GIRK2 act inactive and AMPAR-TARP mod inactive.
`Cn1cccc1CN(C(=O)CC(c1ccccc1)c1ccccc1)C1CC1` gave GIRK2 act inactive.
Cc1nc2ccccn2c1C(=O)NCC1CCN(S(=O)(=O)C2CC2)CC1 was read as GIRK2 act inactive and AMPAR-TARP mod inactive.
`Cn1cccc1C(CNC(=O)C(=O)NCc1ccc(F)cc1)N1CCOCC1` (stereo not drawn) gave GIRK2 act inactive and AMPAR-TARP mod inactive.
CC(C)(C)c1ccc(C(=O)N(Cc2ccsc2)C2CC2)cc1 was read as GIRK2 act inactive.
`Cc1ccccc1Cn1cc(C(=O)Nc2cccc([N+](=O)[O-])c2)ccc1=O` gave GIRK2 act inactive and AMPAR-TARP mod inactive.
For CCn1c(C2CC(=O)N(Cc3ccccc3)C2)nc2ccccc21 (stereo not drawn) the results were AMPAR-TARP mod inactive.
`O=C(NCC1COC2(CCCCC2)O1)NC1CCCCC1` (stereo not drawn) gave GIRK2 act inactive and AMPAR-TARP mod inactive.
Screening O=C(Nc1ccc(Cl)c([N+](=O)[O-])c1)c1ccc(=O)n(Cc2ccc(Cl)cc2)c1 returned GIRK2 act inactive and AMPAR-TARP mod inactive.
For COc1ccc(Cl)cc1NS(=O)(=O)c1cc2c3c(c1)CCC(=O)N3CCC2 the results were GIRK2 act inactive and AMPAR-TARP mod inactive.
For O=C(COc1ccc(Cl)cc1)Nc1ccc(CC(=O)N2CCCC2)cc1 the results were GIRK2 act inactive and AMPAR-TARP mod inactive.
Screening COc1ccc(NC(=O)CCCn2nc(-c3ccc(F)cc3)ccc2=O)cc1 returned GIRK2 act inactive and AMPAR-TARP mod inactive.
Cc1cccn2c(=O)c(C(=O)NCCCN3CCOCC3)c(O)nc12 was read as GIRK2 act inactive and AMPAR-TARP mod active.
`O=C(NCC(F)(F)F)C1CCN(C(=O)CSCc2ccccc2)CC1` gave GIRK2 act inactive.
For O=C(NCC(O)(c1ccccc1)C(F)(F)F)c1cccc(C(F)(F)F)c1 (stereo not drawn) the results were GIRK2 act inactive and AMPAR-TARP mod active.
`COc1ccc(C(=O)N2CCC3(CC2)C(=O)N(C)C(=O)N3C)cc1` gave GIRK2 act inactive and AMPAR-TARP mod inactive.
Screening COc1cccc(-c2nc(COC(=O)c3nnn(-c4ccc(C)cc4)c3C)c(C)o2)c1OC returned AMPAR-TARP mod inactive.
`CC(C)N1CCc2c(sc(NC(=O)C(C)(C)C)c2-c2nc3ccccc3s2)C1` gave AMPAR-TARP mod inactive.
For Cc1cnc2c(c1N1CCN(C(=O)c3ccco3)CC1)c(=O)n(CC(N)=O)c(=O)n2C the results were AMPAR-TARP mod inactive.
CCOc1cc(/C=C/c2ccc3cccc(O)c3n2)cc(Br)c1O was read as AMPAR-TARP mod inactive.
O=C(Cc1csc(Nc2ccccc2)n1)NCCc1c[nH]c2ccccc12 was read as GIRK2 act inactive and AMPAR-TARP mod active.
Screening CN1C(=O)Cc2cc(NC(=O)Nc3ccc(Cl)c(Cl)c3)ccc21 returned GIRK2 act inactive and AMPAR-TARP mod inactive.
Cc1cnc2c(c1SCC(=O)N1CCCC1)c(=O)n(C)c(=O)n2C was read as GIRK2 act inactive and AMPAR-TARP mod inactive.
`CCCCn1c(=O)c2c(nc3n2CCCN3c2ccc(OC)cc2OC)n(C)c1=O` gave AMPAR-TARP mod inactive.
Screening O=C(c1cncc(Br)c1)N1CCN(Cc2nc(-c3ccccc3)cs2)CC1 returned GIRK2 act inactive and AMPAR-TARP mod inactive.
Screening CC(C(=O)Nc1ccc2c(c1)OCCO2)N1C(=O)c2ccccc2S1(=O)=O (stereo not drawn) returned GIRK2 act inactive and AMPAR-TARP mod inactive.
CCOc1ccccc1C(=O)NNC(=O)c1ccc(=O)n(Cc2ccccc2)c1 was read as GIRK2 act inactive and AMPAR-TARP mod inactive.
Screening COc1ccccc1-c1nc(COC(=O)c2nnn(-c3ccc(C)cc3)c2C)c(C)o1 returned AMPAR-TARP mod inactive.
Screening O=C(N1CCC(Cn2cccn2)CC1)C1(c2ccccc2)CCOCC1 returned GIRK2 act inactive and AMPAR-TARP mod active.
`CC(=O)NCc1nc2ccccc2n1Cc1ccc(Cl)cc1` gave AMPAR-TARP mod inactive.
O=C(c1ccc(Br)o1)N(C(=O)N1CCCCC1)c1ccc(Cl)cc1 was read as AMPAR-TARP mod active.

Screens deposited in PubChem by several laboratories.
